# Measurements taken from PubChem BioAssay (NCATS).
# Where “and” joins values, the source holds several entries; their conditions need not be identical. Identical values can stand only once. Results filed as inconclusive are left out. A call without a number means that no potency is given here. Calls of active or inactive are those of the source. Unless noted, calls follow the shape of the dose curve; as a rule, active = well fitted inhibition curve with a large enough effect; inconclusive = small, poorly fitted or top-dose-only effect; inactive = flat fitted curve, though single readings scatter. Peptide text beside a SMILES is read from it.
# What was measured:
# [1] = molecular target: Ubiquitin carboxyl-terminal hydrolase 1 (Homo sapiens) (UniProt O94782); experiment: Inhibitors of USP1/UAF1: Pilot qHTS (AID 504865); also: nearly all actives have a fitted effect of over 35% in size; also: potency is read from the fitted curve at half-maximal effect
# How it was run: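 Enzyme-free wells gave the negative control, while test wells held 1nM USP1/UAF1 preincubated with compound for 15 min at room temperature. Ub-Rho at 150nM final started the reaction, and fluorescence at 480/540 nm was recorded kinetically.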
# [2] = molecular target: DNA dC->dU-editing enzyme APOBEC-3G (Homo sapiens) (UniProt Q9HC16); experiment: qHTS for inhibitors of Vif-A3G interactions: Validation (AID 588379)
# How it was run: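 Yellow fluorescence (Ex 488, Em 500-530) of Vif-coexpressing HeLa A3G-eYFP cells, scanned by Acumen cytometer, reports blocked A3G degradation. Cells plated at 700/well overnight at 37 deg C before compound addition, then a further overnight compound incubation at 37 deg C.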
# [3] = molecular target: Estrogen receptor (Homo sapiens) (UniProt P03372); experiment: qHTS assay for small molecule antagonists of estrogen receptor alpha signaling (AID 588513; active = well fitted curve in the direction sought with a large enough effect in the signal ratio, with a control signal flat, not every such curve was filed as active; the % refers to the signal ratio)
# How it was run: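 Antagonist-mode qHTS in ER-alpha-UAS-bla HEK 293 cells: compound titration, 0.5nM estradiol for 18 h, CCF4 fluorescence, Hill-derived IC50.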
# [4] = molecular target: Estrogen receptor (Homo sapiens) (UniProt P03372); experiment: qHTS assay for small molecule agonists of estrogen receptor alpha signaling (AID 588514; calls by dose curve; also: nearly all actives have a fitted effect of over 70% in size)
# How it was run: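 EC50 and efficacy came from Hill fits of beta-lactamase reporter signal (CCF4 dye, 2 h at room temperature) scaled between DMSO and 20 nM 17-beta-estradiol. Agonist mode: HEK293 ER-alpha-UAS-bla cells in charcoal/dextran-stripped serum medium, 18 h compound exposure at 37 C.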
# [5] = molecular target: Bile acid receptor (Homo sapiens) (UniProt Q96RI1); experiment: qHTS assay for small molecule antagonists of farnesoid X receptor signaling (AID 588526; calls by dose curve; also: potency is read from the fitted curve at half-maximal effect)
# How it was run: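 Beta-lactamase reporter antagonist mode: HEK293T FXR-UAS-bla cells, titrated compound, CDCA stimulation, 16 h 37 C, CCF4 dye 2 h RT. Data normalized to CDCA 50 uM and DMSO; Hill-fit IC50.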
# [6] = qHTS assay for small molecule antagonists of peroxisome proliferator-activated receptor delta signaling (AID 588535; active = well fitted inhibition curve with a large enough effect in the signal ratio, with a control signal flat, not every such curve was filed as active; the % refers to the signal ratio;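 as to max response: cells co-treated with a PPAR-delta agonist as stimulator during compound exposure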); conditions: HEK293T PPARd-UAS-bla, beta-lactamase FRET ratio, 18 h; 460 nm channel
# How it was run: (§1)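 Titrations were run on PPAR-delta-UAS-bla HEK293T cells in charcoal/dextran-stripped serum, incubated 18 h at 37 C. CCF4 fluorescence (460/530 nm) after 2 h RT; Hill equation yields IC50 and maximal response.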
# [7] = molecular target: Peroxisome proliferator-activated receptor delta (Homo sapiens) (UniProt Q03181); experiment: as above
# How it was run: as §1
# [8] = molecular target: Glucocorticoid receptor (Homo sapiens) (UniProt P04150); experiment: qHTS assay for small molecule agonists of glucocorticoid receptor signaling (AID 588532; active = well fitted curve in the direction sought with a large enough effect in the signal ratio, with a control signal flat; the % refers to the signal ratio); conditions: HeLa MMTV-bla, beta-lactamase ratio, agonist, 18 h; stronger effect = higher value; percent of dexamethasone control, DMSO zero
# How it was run: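 Using MMTV-bla HeLa cells in medium with 1% stripped FBS and 25 mM HEPES, compounds were titrated and incubated overnight-length (18 h). Beta-lactamase cleavage of CCF4 was quantified by dual-emission fluorescence.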
# [9] = molecular target: Glucocorticoid receptor (Homo sapiens) (UniProt P04150); experiment: qHTS assay for small molecule antagonists of glucocorticoid receptor signaling (AID 588533; active = well fitted inhibition curve with a large enough effect in the signal ratio, with a control signal flat, not every such curve was filed as active; the % refers to the signal ratio;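 also: cells stimulated with 2 nM dexamethasone as agonist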)
# How it was run: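 Antagonist-mode qHTS: compound titrations added to GRE-bla HeLa cells, then dexamethasone 2 nM final; 18 h, 37 C. CCF4 FRET fluorescence normalized to dexamethasone and DMSO; IC50 from Hill fit.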
# [10] = molecular target: Androgen receptor (Homo sapiens) (UniProt P10275); experiment: qHTS assay for small molecule agonists of androgen receptor signaling (AID 588515; active = well fitted curve in the direction sought with a large enough effect in the signal ratio, with a control signal flat; the % refers to the signal ratio); conditions: AR-UAS-bla HEK293, beta-lactamase ratio, agonist 16 h; stronger effect = higher value
# How it was run: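 Stimulation of an AR-responsive β-lactamase reporter in GripTite HEK293 cells was measured after 16 h compound exposure at 37 °C, via CCF4 fluorescence after 2 h RT. EC50 from Hill fits, normalized to R1881 at 30 nM.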
# [11] = molecular target: Androgen receptor (Homo sapiens) (UniProt P10275); experiment: qHTS assay for small molecule antagonists of androgen receptor signaling (AID 588516; active = well fitted curve in the direction sought with a large enough effect in the signal ratio, with a control signal flat, not every such curve was filed as active; the % refers to the signal ratio)
# How it was run: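 Compounds tested in titration against 10 nM R1881 in AR-responsive bla reporter HEK 293 cells; CCF4 fluorescence (460/530 nm) after 16 h exposure gave IC50 and efficacy.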
# Chain of Ubiquitin carboxyl-terminal hydrolase 1 (Homo sapiens) (O94782 whole entry, looked up): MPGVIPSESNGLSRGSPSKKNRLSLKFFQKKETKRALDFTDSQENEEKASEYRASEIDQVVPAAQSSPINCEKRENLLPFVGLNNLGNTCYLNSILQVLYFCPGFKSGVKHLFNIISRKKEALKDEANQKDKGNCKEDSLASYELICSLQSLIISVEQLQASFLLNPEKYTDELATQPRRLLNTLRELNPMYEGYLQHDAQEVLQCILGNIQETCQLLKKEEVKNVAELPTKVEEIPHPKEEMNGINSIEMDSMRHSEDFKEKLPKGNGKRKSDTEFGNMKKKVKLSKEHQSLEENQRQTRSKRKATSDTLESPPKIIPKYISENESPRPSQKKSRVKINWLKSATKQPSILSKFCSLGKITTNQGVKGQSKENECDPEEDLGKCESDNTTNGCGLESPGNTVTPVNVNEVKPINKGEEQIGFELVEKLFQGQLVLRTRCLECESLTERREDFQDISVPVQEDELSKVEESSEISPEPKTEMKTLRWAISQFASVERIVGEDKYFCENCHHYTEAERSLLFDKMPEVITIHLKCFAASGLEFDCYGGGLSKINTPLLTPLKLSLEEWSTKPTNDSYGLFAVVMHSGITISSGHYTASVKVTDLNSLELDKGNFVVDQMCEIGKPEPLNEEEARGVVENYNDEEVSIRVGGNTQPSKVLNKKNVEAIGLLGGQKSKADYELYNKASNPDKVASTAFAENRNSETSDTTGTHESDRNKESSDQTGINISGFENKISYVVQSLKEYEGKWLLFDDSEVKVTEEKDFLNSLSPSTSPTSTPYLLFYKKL
# Chain of Bile acid receptor (Homo sapiens) (Q96RI1 whole entry, looked up): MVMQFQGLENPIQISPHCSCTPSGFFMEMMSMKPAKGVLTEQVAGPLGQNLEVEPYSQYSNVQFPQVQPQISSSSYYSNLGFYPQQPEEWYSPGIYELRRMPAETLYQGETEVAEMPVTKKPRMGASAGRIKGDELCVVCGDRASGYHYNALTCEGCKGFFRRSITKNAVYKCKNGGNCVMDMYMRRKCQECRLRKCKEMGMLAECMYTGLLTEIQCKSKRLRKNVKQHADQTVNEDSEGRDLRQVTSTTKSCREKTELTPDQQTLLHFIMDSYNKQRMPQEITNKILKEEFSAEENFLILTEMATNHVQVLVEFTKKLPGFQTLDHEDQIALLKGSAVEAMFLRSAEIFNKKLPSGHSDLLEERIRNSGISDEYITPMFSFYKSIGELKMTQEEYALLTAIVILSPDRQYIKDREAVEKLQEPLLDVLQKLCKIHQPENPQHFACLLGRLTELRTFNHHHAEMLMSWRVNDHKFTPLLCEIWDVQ
# Chain of Androgen receptor (Homo sapiens) (P10275 whole entry, looked up): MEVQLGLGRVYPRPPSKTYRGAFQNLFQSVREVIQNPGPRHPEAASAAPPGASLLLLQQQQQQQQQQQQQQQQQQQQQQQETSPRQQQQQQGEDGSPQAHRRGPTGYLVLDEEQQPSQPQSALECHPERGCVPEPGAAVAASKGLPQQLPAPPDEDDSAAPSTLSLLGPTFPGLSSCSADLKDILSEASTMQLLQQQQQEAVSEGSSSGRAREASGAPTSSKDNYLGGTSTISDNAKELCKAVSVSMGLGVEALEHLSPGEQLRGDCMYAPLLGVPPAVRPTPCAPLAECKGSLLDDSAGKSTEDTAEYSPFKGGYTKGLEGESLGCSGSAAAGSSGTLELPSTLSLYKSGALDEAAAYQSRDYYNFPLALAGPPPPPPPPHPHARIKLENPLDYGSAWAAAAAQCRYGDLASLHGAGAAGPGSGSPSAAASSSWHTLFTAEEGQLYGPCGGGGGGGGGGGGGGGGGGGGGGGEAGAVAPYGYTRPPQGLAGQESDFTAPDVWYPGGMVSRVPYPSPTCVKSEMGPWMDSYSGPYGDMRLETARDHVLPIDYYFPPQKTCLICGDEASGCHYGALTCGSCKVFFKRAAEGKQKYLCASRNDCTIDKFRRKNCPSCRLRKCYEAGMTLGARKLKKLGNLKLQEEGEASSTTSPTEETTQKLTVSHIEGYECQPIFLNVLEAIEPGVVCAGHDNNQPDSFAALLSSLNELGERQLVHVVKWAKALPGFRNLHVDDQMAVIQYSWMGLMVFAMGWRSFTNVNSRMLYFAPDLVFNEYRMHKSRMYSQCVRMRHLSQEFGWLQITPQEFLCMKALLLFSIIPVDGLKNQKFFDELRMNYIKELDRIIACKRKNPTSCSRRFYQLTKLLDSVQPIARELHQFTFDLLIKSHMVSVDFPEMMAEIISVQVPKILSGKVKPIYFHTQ
# Chain of Glucocorticoid receptor (Homo sapiens) (P04150 whole entry, looked up): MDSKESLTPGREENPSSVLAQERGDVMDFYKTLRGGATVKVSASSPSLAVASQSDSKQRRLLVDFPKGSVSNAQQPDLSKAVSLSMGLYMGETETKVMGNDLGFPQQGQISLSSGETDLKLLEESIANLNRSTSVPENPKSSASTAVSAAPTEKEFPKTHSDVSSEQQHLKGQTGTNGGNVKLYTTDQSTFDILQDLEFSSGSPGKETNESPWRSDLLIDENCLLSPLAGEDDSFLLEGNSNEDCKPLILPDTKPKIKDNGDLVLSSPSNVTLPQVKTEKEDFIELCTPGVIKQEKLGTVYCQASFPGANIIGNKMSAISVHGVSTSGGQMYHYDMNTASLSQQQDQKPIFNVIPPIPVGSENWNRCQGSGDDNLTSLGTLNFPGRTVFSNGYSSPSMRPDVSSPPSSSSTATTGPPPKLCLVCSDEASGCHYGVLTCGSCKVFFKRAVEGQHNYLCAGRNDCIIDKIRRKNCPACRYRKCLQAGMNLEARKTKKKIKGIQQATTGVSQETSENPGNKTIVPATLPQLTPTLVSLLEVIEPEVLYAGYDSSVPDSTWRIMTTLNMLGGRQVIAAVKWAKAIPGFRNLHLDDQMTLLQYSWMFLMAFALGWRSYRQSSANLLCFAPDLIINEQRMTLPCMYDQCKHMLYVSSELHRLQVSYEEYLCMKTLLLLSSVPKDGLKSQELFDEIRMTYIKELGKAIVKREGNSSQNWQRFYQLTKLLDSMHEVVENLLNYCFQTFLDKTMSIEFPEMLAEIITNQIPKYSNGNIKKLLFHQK
# Chain of Estrogen receptor (Homo sapiens) (P03372 whole entry, looked up): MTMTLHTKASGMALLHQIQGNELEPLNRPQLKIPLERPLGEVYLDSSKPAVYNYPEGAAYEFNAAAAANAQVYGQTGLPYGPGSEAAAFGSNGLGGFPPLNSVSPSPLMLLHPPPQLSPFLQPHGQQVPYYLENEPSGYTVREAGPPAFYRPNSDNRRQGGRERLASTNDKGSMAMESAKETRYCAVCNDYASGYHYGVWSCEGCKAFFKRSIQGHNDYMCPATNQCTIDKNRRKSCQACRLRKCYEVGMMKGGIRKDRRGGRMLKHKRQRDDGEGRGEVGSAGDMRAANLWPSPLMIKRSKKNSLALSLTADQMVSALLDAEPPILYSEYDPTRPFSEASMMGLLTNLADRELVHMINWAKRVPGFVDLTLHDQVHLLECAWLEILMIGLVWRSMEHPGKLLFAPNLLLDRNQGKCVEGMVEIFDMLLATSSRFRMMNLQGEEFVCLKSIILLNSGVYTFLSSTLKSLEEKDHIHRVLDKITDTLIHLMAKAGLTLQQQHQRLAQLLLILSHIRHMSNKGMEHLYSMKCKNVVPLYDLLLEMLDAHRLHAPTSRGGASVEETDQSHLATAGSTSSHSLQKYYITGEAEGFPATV
# Chain of DNA dC->dU-editing enzyme APOBEC-3G (Homo sapiens) (Q9HC16 whole entry, looked up): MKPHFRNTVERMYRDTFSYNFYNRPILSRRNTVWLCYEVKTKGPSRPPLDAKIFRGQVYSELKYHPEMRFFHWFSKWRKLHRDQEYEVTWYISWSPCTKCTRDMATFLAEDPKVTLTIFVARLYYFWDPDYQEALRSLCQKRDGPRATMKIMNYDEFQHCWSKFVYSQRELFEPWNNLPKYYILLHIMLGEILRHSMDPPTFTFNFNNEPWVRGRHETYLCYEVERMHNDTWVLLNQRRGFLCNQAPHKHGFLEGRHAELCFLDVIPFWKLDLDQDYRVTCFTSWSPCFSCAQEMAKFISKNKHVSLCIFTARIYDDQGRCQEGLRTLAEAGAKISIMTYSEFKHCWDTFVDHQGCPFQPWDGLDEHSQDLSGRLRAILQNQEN
# Chain of Peroxisome proliferator-activated receptor delta (Homo sapiens) (Q03181 whole entry, looked up): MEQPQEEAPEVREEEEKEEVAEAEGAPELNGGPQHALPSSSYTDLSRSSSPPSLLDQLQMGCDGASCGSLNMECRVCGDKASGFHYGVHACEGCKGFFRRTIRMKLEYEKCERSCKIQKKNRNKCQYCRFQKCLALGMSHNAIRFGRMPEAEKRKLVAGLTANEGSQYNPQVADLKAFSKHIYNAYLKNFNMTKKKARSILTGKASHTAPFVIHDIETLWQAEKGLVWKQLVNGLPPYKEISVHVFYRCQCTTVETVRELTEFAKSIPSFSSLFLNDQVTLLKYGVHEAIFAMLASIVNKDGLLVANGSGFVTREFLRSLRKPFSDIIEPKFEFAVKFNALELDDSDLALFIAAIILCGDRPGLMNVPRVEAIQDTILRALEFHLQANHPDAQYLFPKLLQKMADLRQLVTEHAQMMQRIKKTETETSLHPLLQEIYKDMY
smiles,measurement,setting,value
COCC(=O)Nc1cc(Sc2ccccc2)ccc1N=C(NC(=O)OC)NC(=O)OC,Potency,[1],inactive
CC(Cc1ccc(O)c(O)c1)C(C)Cc1ccc(O)c(O)c1 (stereo unspecified),outcome,[2],inactive
CC1=C2[C@@H]([C@H](C)CC[C@H]2/C=C(\C)C(=O)O)[C@H](O)C1,outcome,[3],inactive
same,Potency,[4],inactive
same,Potency,[5],inactive
CCCCC/C=C\C/C=C\CCCCCCCC(=O)O,outcome,[3],inactive
same,Potency,[4],inactive
same,Potency,[5],inactive
same,max response,[6],53% and -23.8%
same,outcome,[7],inactive
NC(=O)c1ncn(C2OC(CO)C(O)C2O)n1 (stereo unspecified),Potency,[1],inactive
CCOC(C)=O,Potency,[1],inactive
same,outcome,[3],inactive
same,Potency,[4],inactive
same,activation,[8],-2.25% (inactive)
same,outcome,[9],inactive
same,max response,[6],-20.7%
same,outcome,[7],inactive
Nc1ccn([C@H]2CS[C@@H](CO)O2)c(=O)n1,activation,[8],-2.07% (inactive)
same,outcome,[9],inactive
same,max response,[6],-4.56%
same,outcome,[7],inactive
OCc1ccccc1O[C@@H]1O[C@H](CO)[C@@H](O)[C@H](O)[C@H]1O,Potency,[1],inactive
same,outcome,[2],inactive
CCCCC(CC)COC(=O)CC(C(=O)OCC(CC)CCCC)S(=O)(=O)O (stereo unspecified),Potency,[1],50.1 µM (active)
same,activation,[8],-0.211% (inactive)
same,outcome,[9],inactive
same,max response,[6],46.2%
same,outcome,[7],inactive
CCCCCCCC(=O)O,Potency,[1],inactive
same,outcome,[3],inactive
same,Potency,[4],inactive
same,outcome,[9],inactive
CC1(C)C(C=C(Cl)Cl)C1C(=O)OCc1cccc(Oc2ccccc2)c1 (stereo unspecified),Potency,[1],inactive
same,outcome,[3],inactive
same,Potency,[4],inactive
same,activation,[10],4.68% (inactive) [middle of 4 runs]
same,outcome,[11],inactive
same,outcome,[9],inactive
same,outcome,[7],inactive
CCCCCCCC/C=C\CCCCCCCC(=O)O,Potency,[1],35.5 µM (active)
same,outcome,[3],inactive
same,Potency,[4],inactive
same,Potency,[5],inactive
same,activation,[8],-2.91% (inactive) and 1.43% (inactive)
same,outcome,[9],inactive
same,max response,[6],18% and 10.3%
same,outcome,[7],inactive
CC(C)(C)NC(=O)[C@@H]1C[C@@H]2CCCC[C@@H]2CN1C[C@@H](O)[C@H](Cc1ccccc1)NC(=O)[C@H](CC(N)=O)NC(=O)c1ccc2ccccc2n1,Potency,[5],44.7 µM (active)
CC(=O)N[C@@H](CC(=O)O)C(=O)N[C@@H](CCC(=O)O)C(=O)O (Ac-Asp-Glu-OH),Potency,[1],inactive
same,outcome,[2],inactive
CC1=CCC(C(C)(C)O)CC1 (stereo unspecified),Potency,[1],inactive
same,outcome,[3],inactive
same,Potency,[4],inactive
same,activation,[10],3.37% (inactive)
same,outcome,[11],inactive
same,Potency,[5],inactive
same,max response,[6],-21.9%
same,outcome,[7],inactive
Cc1c(C)c2c(c(C)c1O)CC[C@@](C)(CCC[C@H](C)CCC[C@H](C)CCCC(C)C)O2,Potency,[1],inactive
same,outcome,[2],inactive
CC1(C)S[C@@H]2[C@H](NC(=O)Cc3ccccc3)C(=O)N2[C@H]1C(=O)O,Potency,[1],inactive
COC(C(=O)C(O)C(C)O)C1Cc2cc3cc(OC4CC(OC5CC(O)C(O)C(C)O5)C(O)C(C)O4)c(C)c(O)c3c(O)c2C(=O)C1OC1CC(OC2CC(OC3CC(C)(O)C(O)C(C)O3)C(O)C(C)O2)C(O)C(C)O1 (stereo unspecified),Potency,[1],inactive
CC1(C)S[C@@H]2[C@H](NC(=O)[C@@H](NC(=O)N3CCNC3=O)c3ccccc3)C(=O)N2[C@H]1C(=O)O,Potency,[1],inactive
Clc1cc(Cl)c(OCC#CI)cc1Cl,Potency,[1],inactive
O=C(COc1ccc(Cl)cc1)OCCNC12CC3CC(CC(C3)C1)C2,Potency,[1],inactive
